Measured values from the antibiotic and cytotoxicity screens of Wong et al. (2023).
Among all 39,000 compounds or so, about 3,300 (8.5%) were called active. Many of the other results were omitted from the sample, so actives are more common in it than they were.

Tested on: HepG2
Assay: cytotoxicity call (relative viability < 0.9)
Conditions: 10 µM

SMILES | cytotoxicity call
Cc1ccc(S(=O)(=O)N(C)C[C@@H]2OCCCC[C@H](C)Oc3ccc(NC(=O)c4ccccc4)cc3C(=O)N([C@H](C)CO)C[C@@H]2C)cc1 | inactive
O=C(C[C@H]1C=C[C@H](NC(=O)c2cccnc2)[C@@H](CO)O1)NCCN1CCCCC1 | active
C[C@H]1CN([C@@H](C)CO)C(=O)Cc2cc(NS(=O)(=O)c3ccc(Cl)cc3)ccc2O[C@@H]1CN(C)Cc1ccc(C(F)(F)F)cc1 | active
C[C@@H]1CN([C@H](C)CO)C(=O)c2c(c3ccccc3n2C)-c2ccccc2CO[C@@H]1CN(C)C(=O)Nc1cccc(C(F)(F)F)c1 | active
COCc1cc(C)nc(N)c1C#N | inactive
Fc1ccccc1[C@H]1Nc2ccc3ccccc3c2[C@H]2C=CC[C@@H]21 | inactive
C[C@@H]1CN([C@H](C)CO)C(=O)c2cc(NC(=O)NC3CCCCC3)ccc2O[C@H]1CN(C)Cc1ccc(C(F)(F)F)cc1 | inactive
C[C@@H]1CN([C@H](C)CO)C(=O)Cc2cc(NC(=O)Cc3cn(C)c4ccccc34)ccc2O[C@H]1CN(C)Cc1ccc(C(=O)Nc2ccccc2N)cc1 | inactive
Cc1ccc(S(=O)(=O)N(C)C[C@@H]2OCCCC[C@@H](C)Oc3ccc(NC(=O)NC4CCCCC4)cc3C(=O)N([C@H](C)CO)C[C@@H]2C)cc1 | inactive
Cc1ccc(S(=O)(=O)Nc2ccc3c(c2)CC(=O)N([C@@H](C)CO)C[C@@H](C)[C@@H](CN(C)Cc2ccc(Cl)c(Cl)c2)O3)cc1 | active
C[C@@H]1CN([C@H](C)CO)C(=O)c2cc(NC(=O)Nc3ccc4c(c3)OCO4)ccc2O[C@@H](C)CCCCO[C@@H]1CN(C)Cc1ccc(C(F)(F)F)cc1 | inactive
O=C1CN(S(=O)(=O)Cc2ccccc2)C[C@@H]2[C@H](c3ccc(C#Cc4cccc(F)c4)cc3)[C@H](CO)N12 | active
O=C(C[C@@H]1CC[C@@H]2[C@H](COC[C@@H](O)CN2S(=O)(=O)c2cccc(Cl)c2)O1)NC1Cc2ccccc2C1 | inactive
C[C@H]1CN([C@@H](C)CO)C(=O)Cc2cc(NC(=O)Nc3ccc4c(c3)OCO4)ccc2O[C@H]1CN(C)Cc1ccc(C(=O)Nc2ccccc2N)cc1 | active
COCC#Cc1ccc2c(c1)O[C@H](CN(C)C(=O)Nc1ccccc1F)[C@@H](C)CN([C@H](C)CO)S2(=O)=O | inactive
O=C(C[C@H]1CC[C@H]2[C@@H](COC[C@@H](O)CN2S(=O)(=O)c2ccc(F)cc2)O1)N[C@@H]1CCN(Cc2ccccc2)C1 | inactive
C[C@@H]1CN([C@@H](C)CO)S(=O)(=O)c2ccc(C#CCN(C)C)cc2O[C@H]1CN(C)Cc1ccccn1 | inactive
CC(C)NC(=O)N(C)C[C@H]1Oc2ccc(NC(=O)Cc3ccccc3)cc2CC(=O)N([C@@H](C)CO)C[C@H]1C | inactive
COc1c2occc2c(OC)c2c(=O)cc(C)oc12 | active
C[C@@H]1CCCCO[C@@H](CN(C)CC2CC2)[C@H](C)CN([C@@H](C)CO)C(=O)c2cc(NC(=O)NC3CCCCC3)ccc2O1 | inactive
O=C(C[C@@H]1CC[C@H](NS(=O)(=O)c2ccccc2F)[C@@H](CO)O1)NCCCN1CCOCC1 | inactive

SMILES | cytotoxicity call
Cc1ccc(S(=O)(=O)Nc2ccc3c(c2)C(=O)N([C@@H](C)CO)C[C@H](C)[C@H](CN(C)Cc2ccc(-c4ccccc4)cc2)O3)cc1 | inactive
CCOc1ccc(-n2c([C@@H](C)N(Cc3cccnc3)C(=O)Cc3ccc(OC(F)(F)F)cc3)nc3ncccc3c2=O)cc1 | inactive
C[C@H]1O[C@@H](OC(=O)[C@]23CCC(C)(C)C[C@H]2C2=CC[C@H]4[C@@]5(C)CC[C@H](O[C@@H]6O[C@H](C(=O)O)[C@@H](O)[C@H](O[C@@H]7OC[C@@H](O)[C@H](O)[C@H]7O)[C@H]6O[C@@H]6O[C@H](CO)[C@H](O)[C@H](O)[C@H]6O)[C@@](C)(C=O)[C@@H]5CC[C@@]4(C)[C@]2(C)C[C@H]3O)[C@H](O[C@H]2O[C@@H](CO)[C@@H](O)[C@@H](O)[C@@H]2O)[C@@H](O)[C@H]1O[C@@H]1O[C@H](C)[C@@H](O[C@H]2OC[C@@H](O)[C@@H](O)[C@@H]2O)[C@H](O)[C@@H]1O | inactive
Cc1noc(C)c1NC(=O)N(C)C[C@@H]1Oc2ccc(NC(=O)c3ccncc3)cc2CC(=O)N([C@@H](C)CO)C[C@H]1C | inactive
C[C@H]1CCCCO[C@@H](CN(C)Cc2ccc(C(F)(F)F)cc2)[C@@H](C)CN([C@@H](C)CO)C(=O)c2cc(NC(=O)CCCN(C)C)ccc2O1 | inactive
O=C1OC(=O)[C@H]2[C@@H]1[C@H]1CC[C@H]2O1 | active
C[C@@H]1CN([C@H](C)CO)C(=O)c2cc(NC(=O)CCCN(C)C)ccc2O[C@@H]1CN(C)S(=O)(=O)c1cccs1 | inactive
C[C@@H]1CCCCO[C@H](CN(C)Cc2ccccc2)[C@@H](C)CN([C@@H](C)CO)C(=O)c2cc(NC(=O)Nc3ccccc3)ccc2O1 | inactive
Cc1noc(C)c1NC(=O)N[C@H]1C=C[C@@H](CC(=O)N2CCN(C)CC2)O[C@@H]1CO | inactive
C[C@H]1CCCCO[C@H](CN(C)S(=O)(=O)c2ccc(Cl)cc2)[C@@H](C)CN([C@@H](C)CO)C(=O)c2cc(NC(=O)c3ccccc3)ccc2O1 | active
C[C@@H]1CN([C@H](C)CO)C(=O)c2cc(NS(=O)(=O)c3ccc(Cl)cc3)ccc2O[C@@H]1CN(C)Cc1ccc(C(F)(F)F)cc1 | active
O=C(C[C@@H]1C[C@H]2c3cc(NC(=O)Cc4ccncc4)ccc3O[C@H]2[C@H](CO)O1)NCc1ccc2c(c1)OCO2 | inactive
CC(C)NC(=O)N(C)C[C@H]1Oc2c(NC(=O)NC3CCCCC3)cccc2C(=O)N([C@@H](C)CO)C[C@H]1C | inactive
C[C@@H]1CN([C@@H](C)CO)S(=O)(=O)c2ccc(Br)cc2O[C@H]1CN(C)C(=O)C1CCCCC1 | inactive
C[C@H](CO)N1C[C@H](C)[C@@H](CN(C)S(=O)(=O)c2ccc(C#N)cc2)OCc2cnnn2CCCC1=O | inactive
C[C@H]1CCCCO[C@H](CN(C)C(=O)NC2CCCCC2)[C@@H](C)CN([C@@H](C)CO)C(=O)c2cc(NS(=O)(=O)c3ccc(Cl)cc3)ccc2O1 | inactive
C[C@H](CO)N1C[C@H](C)[C@@H](CN(C)C(=O)Nc2ccc(F)cc2)Oc2c(NC(=O)c3ccc(-c4nccs4)cc3)cccc2C1=O | inactive
Cc1cc(O[C@@H](CCC(F)(F)F)c2ccc(C(=O)NCCC(=O)O)cc2)cc(C)c1-c1ccc(C(C)(C)C)cc1 | inactive
C[C@@H]1CN([C@H](C)CO)C(=O)c2cc(NS(=O)(=O)c3ccc(F)cc3)ccc2O[C@H]1CN(C)CC1CC1 | inactive
C[C@H](CO)N1C[C@H](C)[C@H](CN(C)Cc2ccc(-c3ccccc3)cc2)Oc2ccc(NC(=O)Cc3ccccc3)cc2CC1=O | inactive
CCCOc1ccc(C(=O)OCCN(CC)CC)cc1N.Cl | inactive

SMILES | cytotoxicity call
C=CCN1C(=O)[C@@]2(O[C@@H](CCn3cc([C@H](O)c4ccccc4)nn3)[C@H]([Si](C)(C)c3ccc(OC)cc3)[C@H]2C)c2cc(N3C(=O)c4cccc5cccc3c45)ccc21 | inactive
O=C(C[C@H]1CC[C@@H]2[C@H](COC[C@H](O)CN2C(=O)c2cnccn2)O1)N1CCN(c2ccccc2)CC1 | inactive
C[C@@H]1CN([C@H](C)CO)S(=O)(=O)c2ccc(Br)cc2O[C@H]1CN(C)C(=O)Nc1ccccc1 | inactive
C[C@H](CO)N1C[C@H](C)[C@H](CN(C)C(=O)Nc2ccnc(N3CCOCC3)c2)OCc2cnnn2CCCC1=O | inactive
C[C@@H]1CCCCO[C@H](CN(C)Cc2ccc(C(F)(F)F)cc2)[C@H](C)CN([C@H](C)CO)C(=O)c2cc(N(C)C)ccc2O1 | active
Cc1noc(C)c1NC(=O)Nc1ccc2c(c1)C(=O)N([C@@H](C)CO)C[C@@H](C)[C@H](CN(C)S(C)(=O)=O)O2 | inactive
Clc1ccc(CCC(Cn2ccnc2)Sc2c(Cl)cccc2Cl)cc1 (configuration not stated) | inactive
COc1ccc(NC(=O)N(C)C[C@@H]2OCCCC[C@@H](C)Oc3ccc(NS(=O)(=O)c4ccc(Cl)cc4)cc3C(=O)N([C@@H](C)CO)C[C@@H]2C)cc1 | inactive
CO[C@@H]1CN(C)C(=O)c2cc(NC(=O)C3CCOCC3)ccc2OC[C@@H](C)N(C(=O)C2CCOCC2)C[C@H]1C | inactive
CC(=O)Nc1c(C)[nH]c2ncnn2c1=O | active
Cc1noc(C)c1NC(=O)Nc1ccc2c(c1)C(=O)N([C@@H](C)CO)C[C@@H](C)[C@H](CN(C)CC1CC1)OCCCC[C@H](C)O2 | inactive
C=CCC[C@H](Cc1ccc(F)cc1)C(=O)O[C@@H](CNC(=O)[C@H](CC=C)CC(=O)N(CCO)Cc1ccccc1)c1ccccc1 | inactive
COc1ccc(S(=O)(=O)Nc2cccc3c2O[C@@H](CN(C)Cc2ccc(-c4ccccc4)cc2)[C@H](C)CN([C@H](C)CO)C3=O)cc1 | inactive
C[C@@H]1CN([C@H](C)CO)C(=O)c2cccc(NC(=O)c3nc4ccccc4s3)c2O[C@@H]1CN(C)S(=O)(=O)c1cn(C)cn1 | inactive
CN1C(=O)c2cc(NC(=O)c3cscn3)ccc2OC[C@@H]2O[C@H](CC(=O)N3CCOCC3)CC[C@H]21 | inactive
Cn1ncc2c(NN3C(=O)CCC3=O)ncnc21 | inactive
COCC(=O)N1CC[C@]2(CC1)CN([C@H](CO)c1c2c2ccc(cc2n1C)OC)C(=O)CN1CCOCC1 | inactive
C[C@H](CO)N1C[C@H](C)[C@@H](CN(C)CC2CCCCC2)OCCCC[C@H](C)Oc2ccc(NC(=O)Nc3ccc(C(F)(F)F)cc3)cc2C1=O | active
CC(O)C(=O)Nc1c(I)c(C(=O)NC(CO)CO)c(I)c(C(=O)NC(CO)CO)c1I (configuration not stated) | inactive
Nc1cnc(Cl)nc1N | inactive
C[C@H](O)C#Cc1cnc2c(c1)C(=O)N([C@H](C)CO)C[C@H](C)[C@H](CN(C)C(=O)Nc1ccc(C(F)(F)F)cc1)O2 | inactive
